PubChem BioAssay AID1851 (National Center for Advancing Translational Sciences (NCATS), 2009)
Values joined by “and” are separate entries in the source; they are usually repeats but may differ in a detail not shown here. Equal entries are not always repeated. The whole screen tested about 16,000 compounds, of which about 5,800 (36%) were called active. About 23% were inconclusive and are not listed. Calls follow the shape of the dose curve; as a rule, active = well fitted curve in the direction sought with a large enough effect; inconclusive = small, poorly fitted or top-dose-only effect, or effect the other way; inactive = no such curve, though single readings can be large or run the other way. Some of the results follow. Some compounds were tested as several samples or in several runs, with calls that do not always agree.

What follows are compounds tested against Cytochrome P450 2C19 (Homo sapiens) (UniProt P33261) (assay: Cytochrome panel assay with activity outcomes). Details: recombinant CYP, pro-luciferin dealkylation, luminescence, p450-cyp2c19; series mostly up to 57.1 µM; activity, negative = inhibition: at the top concentration.
Sequence of Cytochrome P450 2C19 (Homo sapiens) (P33261 whole entry, looked up): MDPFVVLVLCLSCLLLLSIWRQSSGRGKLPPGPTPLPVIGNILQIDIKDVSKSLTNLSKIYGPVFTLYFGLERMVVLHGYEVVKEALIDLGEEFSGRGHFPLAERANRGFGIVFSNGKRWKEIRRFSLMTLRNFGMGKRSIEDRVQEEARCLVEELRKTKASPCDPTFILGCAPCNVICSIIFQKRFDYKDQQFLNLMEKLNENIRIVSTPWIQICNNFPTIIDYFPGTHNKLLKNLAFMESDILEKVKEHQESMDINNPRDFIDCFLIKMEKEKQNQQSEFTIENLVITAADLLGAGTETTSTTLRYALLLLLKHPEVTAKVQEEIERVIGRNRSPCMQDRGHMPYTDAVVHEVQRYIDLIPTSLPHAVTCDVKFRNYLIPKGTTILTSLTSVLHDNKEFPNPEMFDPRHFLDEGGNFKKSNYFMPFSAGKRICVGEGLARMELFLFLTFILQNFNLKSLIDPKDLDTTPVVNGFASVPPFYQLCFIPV
Method: The P450 gene superfamily is involved in the metabolism and clearance of xenobiotics. This assay used various human CYP P450 isozymes to measure the dealkylation of various pro-luciferin substrates to luciferin. The luciferin is then measured by luminescence after the addition of a luciferase detection reagent. Pro-luciferin substrate concentration in the assay was equal to its KM for its CYP P450 isozyme. Inhibitors and some substrates limit the production of luciferin, and decrease measured luminescence.
NCGC Assay Protocol Summary:
1, Reagent, 2 uL, Isozyme and Pro-Luciferin
2, Library compounds, 23 nl, 40 uM to 0.24 nM dilution series
3, Controls, 23 nl, Isozyme specific inhibitor
4, Reagent, 2 uL, NADPH regeneration solution
5, Incubation time, 60 min, Isozyme specific temperature
6, Reagent, 4ul, Detection reagent
7, Incubation time, 20 min, Isozyme specific temperature
8, Detection, 1 sec, ViewLux luminescent read
The luciferase-based P450-GloTM Screening Systems were obtained from Promega (Madison, WI) for CYP 1A2 (V9770), CYP 2C9 (V9790), CYP2 C19 (V9880), CYP 2D6 (V9890), and CYP 3A4 Luciferin-PPXE (V9910) and were adapted for 1,536-well microplates and an automated protocol. The control compounds furafylline for 1A2 (F124), sulfaphenazole for CYP 2C9 (S0758), ketoconazole for CYP 2C19 (K1003), quinidine for 2D6 (Q3625), and ketoconazole for 3A4 (K1003) were purchased from Sigma Aldrich (St. Louis, MO). Recombinant P450 enzymes were obtained from baculovirus constructs expressed in insect cells (BD/Gentest).
Medium-binding white solid Kalypsys plates used. Mixtures kept on ice. 1A2: 10 nM 1A2, 100 uM Luc-ME, 100 mM KPO4; 2C9: 10 nM 2C9, 100 uM Luc-H, 25 mM KPO4; 2C19: 5 nM 2C19, 10 uM Luc-H EGE, 50 mM KPO4; 2D6: 5 nM 2D6, 30 uM Luc-ME EGE, 100 mM KPO4; 3A4: 10 nM, 25 uM Luc-PPXE. All amounts are reflected in their final concentration, working concentration is 2x.
NADPH regeneration solution: 1.3 mM NADP+, 3.3 mM glucose-6-phosphate, 3.3 mM MgCl2, 0.4 U/mL glucose-6-phosphate dehydrogenase for all isozymes, 200 mM KPO4 for 3A4. Mixture prepared at RT but kept on ice during automated run.
RT incubation in auxilliary plate hotel for 1A2, 2D6, and 3A4; 37C for 2C9 and 2C19.
Keywords: P450, CYP1A2, CYP2C19, CYP2C9, CYP2D6, CYP3A4, Luciferase, MLSMR, MLSCN, NIH Roadmap, qHTS, NCGC
% is scaled to controls: 0 for no effect and ±100 for the full control effect.

Compound | AC50 | activity, negative = inhibition
C[C@@H](COc1ccccc1)N(CCCl)Cc1ccccc1 | 10 µM (active) | –
CCCN1CCc2cccc3c2[C@@H]1Cc1ccc(O)c(O)c1-3 | – | 7.56% (inactive)
CN1[C@@H]2CC[C@H]1CC(O[C@@H](c1ccccc1)c1ccccc1N)C2 (stereo partly specified) | – | 19.3% (inactive)
Fc1ccc(C(OCCN2CCN(C/C=C\c3ccccc3)CC2)c2ccc(F)cc2)cc1 | 7.94 µM (active) | –
N[C@@H](CCCCP(=O)(O)O)C(=O)O | – | -26.8% (inactive)
COc1cc([C@H]2c3cc4c(cc3[C@@H](O)[C@@H]3COC(=O)[C@H]23)OCO4)cc(OC)c1OC | 10 µM (active) | –
O=C(O)Cc1cccnc1C(=O)O | – | -6.16% (inactive)
CCN1CCN(Cc2cc(OC)c(OC)cc2[N+](=O)[O-])CC1 | – | 32.1% (inactive)
NC(=O)CN1C[C@@H](O)CC1=O | – | -13.8% (inactive)
CC(=O)O[C@H]1CC[C@@]2(C)[C@@H](CC[C@H]3[C@H]2CC(=O)[C@@]2(C)[C@@H]3C[C@H]3CC(C)=CC(=O)[C@H]32)C1 | – | -7.79% [at 11.4 µM] (inactive)
c1ccc(CN2CCC3(CCNCC3)CC2)cc1 | 5.01 µM (active) | –
CC1(C)N(O)C(c2ccc(C(=O)O)cc2)=[N+]([O-])C1(C)C | – | 17.1% (inactive)
Clc1cnc(Oc2ccc(Oc3ncc(Cl)cc3Cl)cc2)c(Cl)c1 | – | -18.5% (inactive)
N#C/C(=C\c1ccc(O)c(O)c1)C(=O)NCCCNC(=O)/C(C#N)=C/c1ccc(O)c(O)c1 | inactive | –
C[C@]12CC[C@H]3c4ccc(O)cc4CC[C@@H]3[C@H]1CC[C@@H]2OC(=O)CCc1ccccc1 | – | -66% [at 11.4 µM] (inactive)
COC(=O)[C@H]1C(=O)c2ccccc2O[C@@](C(=O)OC)(c2ccccc2)[C@@H]1c1ccccc1 | – | -43% [at 11.4 µM] (inactive)
Cc1ccc(OP(=O)(Oc2ccc(C)cc2)N2C=Cc3ccccc3[C@H]2C#N)cc1 | 2.51 µM (active) | –
COc1cc(C=C(C#N)C#N)cc(O)c1O | – | 13.5% (inactive)
CC(C)CN1CC2(CCN(C(=O)Oc3ccccc3)CC2)C1 | – | 3.45% (inactive)
O=C(O)c1nn(Cc2ccc(Cl)cc2Cl)c2ccccc12 | – | -10% (inactive)
Cc1sc(NC(=O)C2C3CCC(O3)C2C(=O)O)c(C(=O)OC(C)C)c1-c1ccc(Cl)cc1 (stereo unspecified) | 14.1 µM (active) | –
c1cnc(N2CCC3(CCNCC3)CC2)nc1 | – | -11.8% (inactive)
COc1ccc(Cl)cc1NC(=O)NCCCl | 20 µM (active) | –

Compound | AC50 | activity, negative = inhibition
O=P(c1ccccc1)(c1ccccc1)N1CC2(CC2)CC(O)(c2ccccc2)C1 (stereo unspecified) | – | -42.2% (inactive)
O=[As](O)(O)c1ccc(NCc2ccccc2)cc1 | – | 1.27% [at 11.4 µM] (inactive)
C[C@H](N)[C@@H](O)c1ccccc1 | inactive | –
CCOC(C(=O)OCCCN(CC)CC)(c1ccccc1)c1ccccc1 | – | -28.3% (inactive)
CCCN(CCC)CCc1c[nH]c2ccc(C(N)=O)cc12 | – | -15% (inactive)
C[C@]12CC[C@H]3c4ccc(O)cc4CC[C@@H]3[C@H]1CC[C@@H]2OP(=O)(O)O | – | 34.7% [at 11.4 µM] (inactive)
O=C1C2CCN(CC2)C1(CO)CO | 0.631 µM (active) | -4.59% [at 11.4 µM] (inactive)
C[C@]1(O)CC[C@H]2[C@@H]3[C@@H](O)CC4=CC(=O)CC[C@@]4(C)[C@H]3CC[C@]21C | – | 12.3% [at 11.4 µM] (inactive)
Clc1ccc(C2=CCC[C@H]3CC[C@@H]2N3)cn1 | – | 23.3% (inactive)
C=C1CC[C@H](O)C/C1=C/C=C1\CCC[C@]2(C)[C@H]1CC[C@H]2[C@@H](C)CCCC(C)C | – | -6.46% [at 25.6 µM] (inactive)
O=C(CCCN1CCC2(CC1)C(=O)NCN2c1ccccc1)c1ccc(F)cc1 | inactive and 6.31 µM (active) | –
CC[C@@H]1[C@@H]2C[C@H]3[C@H]4N(C)c5ccccc5[C@@]45C[C@@H]([C@@H]2[C@@H]5O)N3[C@H]1O | – | 7.83% [at 25.6 µM] (inactive)
CCCCn1c(O)c(C(CC)=Nc2ccc(OC)cc2OC)c(=O)[nH]c1=O | 15.8 µM (active) | –
c1ccc2c([C@@H]3CCN(CCN4CCOCC4)C3)c[nH]c2c1 | – | 23.2% [at 11.4 µM] (inactive)
Ic1ccccc1CN[C@@H]1C2CCN(CC2)[C@H]1C(c1ccccc1)c1ccccc1 | – | -32.5% (inactive)
N[C@H](Cc1o[nH]c(=O)c1Cl)C(=O)O | 1.26 µM (active) | –
O=C(c1cc(-c2ccccc2)nc2ccccc12)N1CCC2(CC1)OCCO2 | 10 µM (active) | –
COc1cc2c3cc1Oc1cc(ccc1O)C[C@@H]1c4c(cc(OC)c(O)c4Oc4cccc(c4)C[C@H]3N(C)CC2)CC[N+]1(C)C | inactive | –
Cc1ccccc1-c1nc(CS(=O)CC(=O)N2CCC3(CC2)OCCO3)c(C)o1 (stereo unspecified) | 10 µM (active) | –
NCCCNCCSP(=O)(O)O | – | -12% (inactive)
C[C@@]12CC[C@H](O)C[C@@H]1CC[C@H]1[C@H]2CC[C@@]2(C)[C@@H](C3=CC(=O)OC3)CC[C@]12O | – | 29% [at 25.6 µM] (inactive)
O=C(NCCN1CCN(C(=O)C(c2ccccc2)c2ccccc2)CC1)C(=O)Nc1ccccc1 | 25.1 µM (active) | –
